Experiments:
Assay in all cases: PBM binding z-score (relative to random genomic background probes); higher = stronger binding; sequences stand for … in GC…GCGATTGACAGCGTAGAATGAAGG
[1] = tested on: FXR:RXRa (NR concentration 270 nM, RXRa partner concentration 90 nM)
Procedure, shortened: (§1)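 Binding z-scores take random background probes as their reference. They come from custom Agilent 4×180K protein-binding microarrays incubated 1 h with ligand-free nuclear receptor dimers, with antibodies against each partner (one per run) detecting binding. Scanned fluorescence was regression-normalized.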

[2] = tested on: LXRa:RXRa (NR concentration 270 nM, RXRa partner concentration 90 nM)
Procedure, shortened: as §1

[3] = tested on: LXRa homodimer (NR concentration 270 nM)
Procedure, shortened: as §1

[4] = tested on: LXRb:RXRa (NR concentration 270 nM, RXRa partner concentration 90 nM)
Procedure, shortened: as §1

[5] = tested on: LXRb homodimer (NR concentration 270 nM)
Procedure, shortened: as §1

[6] = tested on: PPARa:RXRa (NR concentration 270 nM, RXRa partner concentration 90 nM)
Procedure, shortened: as §1

[7] = tested on: PPARg:RXRa (NR concentration 180 nM, RXRa partner concentration 90 nM)
Procedure, shortened: as §1

[8] = tested on: PPARg:RXRa 270nM:90nM, anti-RXR (NR concentration 270 nM, RXRa partner concentration 90 nM)
Procedure, shortened: as §1

[9] = tested on: PPARg:RXRa 30nM:10nM, anti-RXR (NR concentration 30 nM, RXRa partner concentration 10 nM)
Procedure, shortened: as §1

[10] = tested on: PPARg:RXRa 90nM:30nM, anti-RXR (NR concentration 90 nM, RXRa partner concentration 30 nM)
Procedure, shortened: as §1

[11] = tested on: PPARg:RXRa DBDmut IVT, anti-RXR (DBD mutation: RXRa K156A/R161A, NR concentration 270 nM, RXRa partner concentration 90 nM)
Procedure, shortened: as §1

[12] = tested on: PPARg:RXRa IVT, anti-PPARg (NR concentration 270 nM, RXRa partner concentration 90 nM)
Procedure, shortened: as §1

[13] = tested on: PPARg DBDmut:RXRa IVT, anti-PPARg (DBD mutation: PPARg1 K132A/R137A, NR concentration 270 nM, RXRa partner concentration 90 nM)
Procedure, shortened: as §1

[14] = tested on: PPARg DBDmut IVT, anti-PPARg (DBD mutation: PPARg1 K132A/R137A, NR concentration 270 nM)
Procedure, shortened: as §1

[15] = tested on: PPARg homodimer (NR concentration 180 nM)
Procedure, shortened: as §1

[16] = tested on: PXR:RXRa (NR concentration 270 nM, RXRa partner concentration 90 nM)
Procedure, shortened: as §1

[17] = tested on: PXR homodimer (NR concentration 270 nM)
Procedure, shortened: as §1

[18] = tested on: RARa:RXR (NR concentration 270 nM, RXRa partner concentration 90 nM)
Procedure, shortened: as §1

[19] = tested on: RARa homodimer (NR concentration 270 nM)
Procedure, shortened: as §1

[20] = tested on: RARb:RXRa (NR concentration 270 nM, RXRa partner concentration 90 nM)
Procedure, shortened: as §1

Row | Sequence | PBM binding z-score [1] | PBM binding z-score [2] | PBM binding z-score [3] | PBM binding z-score [4] | PBM binding z-score [5] | PBM binding z-score [6] | PBM binding z-score [7] | PBM binding z-score [8] | PBM binding z-score [9] | PBM binding z-score [10] | PBM binding z-score [11] | PBM binding z-score [12] | PBM binding z-score [13] | PBM binding z-score [14] | PBM binding z-score [15] | PBM binding z-score [16] | PBM binding z-score [17] | PBM binding z-score [18] | PBM binding z-score [19] | PBM binding z-score [20]
1 | CAGCCTAGATCAGGGCCAGTATAGGAGGAACGTT | -0.83 | -0.998 | -0.438 | -1.08 | -1.15 | -0.772 | 0.274 | -0.997 | -0.386 | -0.789 | -0.475 | -0.568 | -0.718 | -0.931 | -0.197 | -0.797 | -0.456 | -0.741 | -0.525 | -0.399
2 | AATACAGGGTCATCGTAGGGCAGAGTACGCACAG | 7.54 | 6.88 | 2.95 | 5.07 | 1.16 | 5.83 | 6.94 | 6.07 | 2.84 | 4.96 | 3.16 | 4.29 | 1.4 | 0.756 | 3.57 | 5.4 | 0.861 | 5.26 | 0.97 | 4.7
3 | TATAGTTGGTCAAAGGTCACACACTCGAAATGCG | 5.81 | 6.08 | 3.62 | 5.5 | 2.11 | 6.7 | 11.4 | 9.75 | 9.43 | 10.9 | 2.28 | 6.4 | 1.87 | 3.69 | 4.52 | 6.04 | 1.29 | 6.91 | 2.66 | 5.04
4 | ATCGAAAGGTAGTGAGGTGAGTATACAGAAAGGC | 0.0464 | -0.187 | 0.0161 | -0.247 | -0.154 | 0.153 | 0.582 | 0.0693 | 0.155 | 0.0111 | -0.75 | 0.597 | 0.685 | 1.02 | -0.358 | -0.273 | 0.226 | -0.126 | 0.18 | 0.322
5 | CCTAGCAGGCCAATCTGGGTCACCCAAGGCTTGA | 0.68 | 1.16 | -0.385 | 0.427 | -0.863 | 3.04 | 2.45 | 2.51 | -0.13 | 1.89 | 3.64 | 4.92 | -0.253 | -1.35 | 0.456 | 1.03 | -0.451 | 1.59 | -0.135 | 1.62
6 | TCTATTAGTTGAAGGGCAACGGACGAGTCCGTTT | 0.568 | 0.993 | 0.2 | 1.07 | 0.679 | 1.06 | 0.0889 | 2.19 | 3.6 | 2.89 | 2.22 | 0.812 | 0.14 | 0.912 | 0.894 | 0.785 | 1.18 | 0.778 | 0.625 | 1.76
7 | AGTACAGGGTCACTAGGCCAGAGTAGGTACGAAT | 5.64 | 3.74 | -0.159 | 3.25 | 0.166 | 5.73 | 7.54 | 6.4 | 2.95 | 5.23 | 3.37 | 5.52 | 0.92 | 0.785 | 2.13 | 3.07 | 0.0901 | 4.21 | 0.585 | 4.23
8 | TCTCGGAGGACACGAAGGTCAGAGGTTTCCAGAG | 1.53 | 1.38 | 0.357 | 1.1 | -0.91 | 2.12 | 0.856 | 2.22 | 2.35 | 2.2 | 1.38 | 1.27 | -0.769 | -0.978 | 1.73 | 2.39 | 1.24 | 2.75 | 0.0674 | 3.42
9 | CTCGAAAGGTCGGTTGAGGTGATTATACGGATAA | 2.6 | 1.84 | -0.0507 | 1.68 | -0.13 | 2.79 | 0.571 | 1.14 | 0.341 | 0.688 | 0.246 | 0.642 | 0.351 | 0.785 | 1.2 | 3.74 | 0.3 | 2.2 | 0.287 | 2.85
10 | TCTAGCAGGCCCGAGGGTCACTCAAGAGGTACGG | 0.726 | 0.983 | -0.649 | 1.04 | -1.35 | 1.96 | 0.501 | 1.33 | 1.57 | 1.42 | 0.262 | -0.284 | -0.445 | -0.801 | 0.169 | 1.35 | -0.577 | 2.07 | -0.992 | 1.94
11 | ATCTCTAGGTAAAGTTCAGAGAAAGATCGATAGA | 1.31 | 1.89 | 1.72 | 1.3 | 0.639 | 2.4 | 3.54 | 4.66 | 2.76 | 4.68 | 2.15 | 2.79 | 1.18 | 0.787 | 2.17 | 2.04 | 1.86 | 1.25 | 1.48 | 2.51
12 | GGAACGAGGCCAAAGTTGATAGCATCTGTCGACG | 0.0318 | -0.0376 | -0.578 | -0.183 | -0.827 | 3.46 | 5.8 | 6.25 | 5.14 | 6.31 | 2.57 | 2.98 | -0.146 | -0.0906 | 0.104 | 0.113 | -0.124 | 0.441 | -0.395 | 1.33
13 | ATCTCTAGGTAAAGATAGTTCACTGAATGCAAAT | 0.402 | 4.91 | 1.11 | 1.37 | 0.641 | 1.26 | 0.98 | 0.827 | 0.387 | 0.797 | 2.05 | 1.64 | 0.743 | 0.839 | 1.04 | 1.81 | 0.848 | 1.12 | 0.837 | 1.26

Source: the supplement of paper PMC6555819
